Read-out in assay [1]: organic anion transporter (SLCO1B1), SLCO1B1 (gene 10599)
Briefly: CLD_SLCO1B1_24hr: CellzDirect (CLD) Gene Expression Assay for organic anion transporter (SLCO1B1) at 24 hours (AID 2283690). The procedure, abridged: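 Primary human hepatocytes (two donor preparations) dosed daily for two days with chemicals at multiple concentrations, 0.2% DMSO vehicle. SLCO1B1 mRNA at 24 h measured by qNPA chemiluminescence; induction fitted relative to DMSO.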

Read-out in assay [2]: sulfotransferase (SULT2A), SULT2A1 (gene 6822)
The assay is described as follows: CLD_SULT2A_24hr: CellzDirect (CLD) Gene Expression Assay for sulfotransferase (SULT2A) at 24 hours (AID 2283694). The procedure, abridged:
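Primary human hepatocytes from two donor preparations were dosed daily with fresh solutions, vehicle 0.2% DMSO. At 24 h, lysates went to quantitative nuclease protection (qNPA) with S1 digestion and chemiluminescent readout. Cytotoxicity was annotated from phase-contrast morphology.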

Read-out in assay [3]: glucuronosyltransferase (UGT1A1), UGT1A1 (gene 54658)
Briefly: CLD_UGT1A1_24hr: CellzDirect (CLD) Gene Expression Assay for glucuronosyltransferase (UGT1A1) at 24 hours (AID 2283696). Put shortly:
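Primary human hepatocytes from two donor preparations were dosed (0.2% DMSO vehicle) and harvested at 24 h; UGT1A1 mRNA induction was quantified by chemiluminescent qNPA, fitted as gain relative to DMSO.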

Read-out in assay [4]: Cytochrome P450 2B6 (Homo sapiens) (UniProt P20813)
Briefly: CLD_CYP2B6_48hr: CellzDirect (CLD) Gene Expression Assay for xenobiotic metabolism (CYP2B6) at 48 hours (AID 2283699).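 Also: actives raise transcript level above DMSO so potency reflects induction.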 The procedure, abridged:
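Primary human hepatocytes dosed daily for two days over multiple concentrations, 0.2% DMSO vehicle; CYP2B6 mRNA quantified at 48 h by qNPA chemiluminescence. Induction fitted as gain of signal versus DMSO; cytotoxicity annotated by morphology.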

Read-out in assay [5]: Broad substrate specificity ATP-binding cassette transporter ABCG2 (Homo sapiens) (UniProt Q9UNQ0)
The assay is described as follows: CLD_ABCG2_48hr: CellzDirect (CLD) Gene Expression Assay for ABC Transporter (ABCG2) at 48 hours (AID 2283704).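 As to AC50: potency for induction of ABCG2 mRNA above the DMSO baseline.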 Put shortly: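 Primary human hepatocytes from two donors, dosed daily for 2 days, 0.2% DMSO vehicle, several concentrations. ABCG2 mRNA at 48 h by qNPA chemiluminescence, gain fitted versus DMSO; cytotoxicity flagged by morphology.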

Read-out in assay [6]: xenobiotic metabolism (CYP1A1), CYP1A1 (gene 1543)
Briefly: CLD_CYP1A1_48hr: CellzDirect (CLD) Gene Expression Assay for xenobiotic metabolism (CYP1A1) at 48 hours (AID 2283705). Put shortly: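 Primary human hepatocytes from two donors dosed daily for two days at multiple concentrations, 0.2% DMSO vehicle; CYP1A1 mRNA induction at 48 h by qNPA chemiluminescence. Cytotoxicity noted by phase-contrast morphology.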

Read-out in assay [7]: Glyceraldehyde-3-phosphate dehydrogenase (Homo sapiens) (UniProt P04406)
The assay is described as follows: CLD_GAPDH_48hr: CellzDirect (CLD) Gene Expression Assay for Baseline Control (Glyceraldehyde 3-phosphate dehydrogenase) at 48 hours (AID 2283706).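 Also: active means higher GAPDH mRNA than DMSO vehicle.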 Put shortly: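 Primary human hepatocytes dosed daily for two days with fresh chemical at multiple concentrations, 0.2% DMSO vehicle; GAPDH mRNA measured at 48 h by quantitative nuclease protection assay with chemiluminescence, fitted upward relative to DMSO as background control.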

Read-out in assay [8]: alkyl and aryl transferase (GSTA2), GSTA2 (gene 2939)
Briefly: CLD_GSTA2_48hr: CellzDirect (CLD) Gene Expression Assay for alkyl and aryl transferase (GSTA2) at 48 hours (AID 2283708).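 Also: active means mRNA induction above DMSO vehicle baseline.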 The procedure, abridged:
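Primary human hepatocytes dosed daily for two days (0.2% DMSO vehicle), harvested at 48 h. GSTA2 mRNA induction measured by quantitative nuclease protection assay with chemiluminescent imaging, fitted for gain of signal relative to DMSO.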

Read-out in assay [9]: glucuronosyltransferase (UGT1A1), UGT1A1 (gene 54658)
The assay is described as follows: CLD_UGT1A1_48hr: CellzDirect (CLD) Gene Expression Assay for glucuronosyltransferase (UGT1A1) at 48 hours (AID 2283709).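 Also: actives increase expression relative to DMSO so potency refers to induction.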 The procedure, abridged:
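Human primary hepatocytes dosed daily for two days (0.2% DMSO vehicle), harvested at 48 h. UGT1A1 mRNA induction measured by quantitative nuclease protection assay with chemiluminescence; gain of signal versus DMSO; cytotoxicity flagged from morphology.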

Read-out in assay [10]: sulfotransferase (SULT2A), SULT2A1 (gene 6822)
The assay is described as follows: CLD_SULT2A_48hr: CellzDirect (CLD) Gene Expression Assay for sulfotransferase (SULT2A) at 48 hours (AID 2283710).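 Also: hits raise SULT2A1 transcript above the 0.2% DMSO vehicle baseline.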 The procedure, abridged: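 Primary human hepatocytes (two donor preparations) dosed daily for two days with chemicals at multiple concentrations, vehicle 0.2% DMSO; SULT2A1 mRNA induction at 48 h by quantitative nuclease protection assay, chemiluminescent read-out, fitted for gain of signal versus DMSO.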

Read-out in assay [11]: xenobiotic metabolism (CYP2C9), CYP2C9 (gene 1559)
The assay is described as follows: CLD_CYP2C9_48hr: CellzDirect (CLD) Gene Expression Assay for xenobiotic metabolism (CYP1A2) at 48 hours (AID 2283701; active = hit-call score of the fitted dose curve at least 0.9, where 1 is the maximum; inactive = score below 0.9). The procedure, abridged: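 Primary human hepatocytes (two donor preparations) dosed daily for two days with test chemicals, 0.2% DMSO vehicle; harvested at 48 h. mRNA induction quantified by qNPA chemiluminescence, fitted for gain of signal against DMSO baseline; cytotoxicity annotated from phase-contrast morphology.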

Read-out in assay [12]: xenobiotic metabolism (CYP1A2), CYP1A2 (gene 1544)
Briefly: CLD_CYP1A2_48hr: CellzDirect (CLD) Gene Expression Assay for xenobiotic metabolism (CYP1A2) at 48 hours (AID 2283703). Put shortly: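 Primary human hepatocytes from two donor preparations were dosed daily for two days at multiple concentrations in 0.2% DMSO vehicle. CYP1A2 mRNA was measured at 48 hours by chemiluminescent quantitative nuclease protection assay, with gain of signal fitted versus DMSO and cytotoxicity annotated from morphology.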

Assay [13] is described as follows: STM_H9_OrnithineISnorm_perc: Stemina devTOX quickPredict H9 human embryonic stem cell (hESC)-based Assay for Ornithine (ORN) Metabolite Biomarker, Normalized (AID 2283712; active = hit-call score of the fitted dose curve at least 0.9, where 1 is the maximum; inactive = score below 0.9;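 also: ornithine released into spent medium during last day measured by mass spectrometry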). The procedure, abridged:
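H9 human embryonic stem cells kept pluripotent receive test chemical over 72 h, refreshed daily by media exchange. Media from the closing 24 h is deproteinized and analysed by UPLC-HRMS on an amide column; ornithine signal is scaled to labelled standard and vehicle.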

Assay [14] can be described thus: STM_H9_CystineISnorm_perc: Stemina devTOX quickPredict H9 human embryonic stem cell (hESC)-based Assay for Cystine (CYSS) Metabolite Biomarker, Normalized (AID 2283713; active = hit-call score of the fitted dose curve at least 0.9, where 1 is the maximum; inactive = score below 0.9). The procedure, abridged: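 H9 hESC, pluripotent; compound 72h, re-dosed q24h with medium change. Last-24h medium → 40% acetonitrile deproteinization → UPLC-HRMS. CYSS area / C13-CYSS standard, then % of 0.1% DMSO median.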

Assay [15] is described as follows: STM_H9_OrnCyssISnorm_ratio: Stemina devTOX quickPredict H9 human embryonic stem cell (hESC)-based Assay for Ornithine (ORN):Cystine (CYSS) Ratio (AID 2283714). Put shortly:
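Steps: H9 hESCs in pluripotent state dosed 72h, medium plus compound renewed every 24h; conditioned medium from the final 24h deproteinized in 40% acetonitrile; ORN and CYSS quantified by UPLC-HRMS with C13 spike-ins; ratio relative to vehicle.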

Assay [16] can be described thus: CEETOX_H295R_MTT_cell_viability: Viability Assessment in the CeeTox HT-H295R MTT Assay (AID 2283718; active = hit-call score of the fitted dose curve at least 0.9, where 1 is the maximum; inactive = score below 0.9). The procedure, abridged: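 MTT reduction (0.5 mg/ml, 4 h at 37 C; absorbance at 570 and 650 nm) gave viability as background-corrected percent change versus controls. H295R cells had 48 h forskolin (10 uM) prestimulation, then 48 h chemical exposure at 0.1% DMSO.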

Read-out in assay [17]: Cytochrome P450 3A4 (Homo sapiens) (UniProt P08684)
Briefly: CLD_CYP3A4_48hr: CellzDirect (CLD) Gene Expression Assay for xenobiotic metabolism (CYP3A4) at 48 hours (AID 2283698). Put shortly:
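Primary human hepatocytes from two donor preparations dosed daily for two days with multiple chemical concentrations, 0.2% DMSO vehicle. CYP3A4 mRNA at 48 h by quantitative nuclease protection assay, chemiluminescence, positive fit versus DMSO; cytotoxicity flagged morphologically.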

Read-out in assay [18]: ABC Transporter (ABCB1), ABCB1 (gene 5243)
Briefly: CLD_ABCB1_48hr: CellzDirect (CLD) Gene Expression Assay for ABC Transporter (ABCB1) at 48 hours (AID 2283695). Put shortly:
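Primary human hepatocytes from two donor preparations dosed daily on two consecutive days with 0.2% DMSO vehicle. Harvest at 48 h. ABCB1 mRNA quantified by qNPA with chemiluminescence and fitted for gain of signal versus DMSO.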

Read-out in assay [19]: organic anion transporter (SLCO1B1), SLCO1B1 (gene 10599)
Briefly: CLD_SLCO1B1_48hr: CellzDirect (CLD) Gene Expression Assay for organic anion transporter (SLCO1B1) at 48 hours (AID 2283707). Put shortly:
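Primary human hepatocytes from two donor preparations dosed daily for two days with multiple concentrations, 0.2% DMSO vehicle. SLCO1B1 mRNA at 48 h by quantitative nuclease protection assay, chemiluminescence; gain-of-signal fitted versus DMSO.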

Drawing on PubChem BioAssay (EPA / NIEHS), this text covers outcome and AC50 for seven compounds.

Inconclusive results are not listed. The source made the active and inactive calls. The calls were made as follows, unless noted: active = hit-call score of the fitted dose curve at least 0.9, where 1 is the maximum; inconclusive = response in the unintended direction; inactive = score below 0.9.

Glyceraldehyde-3-phosphate dehydrogenase (Homo sapiens), sequence (P04406 whole entry, looked up): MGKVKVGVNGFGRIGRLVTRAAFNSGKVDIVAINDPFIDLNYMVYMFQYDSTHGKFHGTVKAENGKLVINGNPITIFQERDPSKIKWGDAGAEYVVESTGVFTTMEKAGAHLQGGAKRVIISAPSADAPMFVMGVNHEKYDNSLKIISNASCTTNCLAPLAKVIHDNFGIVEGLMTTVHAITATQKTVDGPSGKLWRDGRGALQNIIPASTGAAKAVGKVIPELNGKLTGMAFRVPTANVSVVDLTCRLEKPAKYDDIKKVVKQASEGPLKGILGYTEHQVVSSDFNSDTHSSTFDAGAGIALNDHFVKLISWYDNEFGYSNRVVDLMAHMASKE
Broad substrate specificity ATP-binding cassette transporter ABCG2 (Homo sapiens), sequence (Q9UNQ0 whole entry, looked up): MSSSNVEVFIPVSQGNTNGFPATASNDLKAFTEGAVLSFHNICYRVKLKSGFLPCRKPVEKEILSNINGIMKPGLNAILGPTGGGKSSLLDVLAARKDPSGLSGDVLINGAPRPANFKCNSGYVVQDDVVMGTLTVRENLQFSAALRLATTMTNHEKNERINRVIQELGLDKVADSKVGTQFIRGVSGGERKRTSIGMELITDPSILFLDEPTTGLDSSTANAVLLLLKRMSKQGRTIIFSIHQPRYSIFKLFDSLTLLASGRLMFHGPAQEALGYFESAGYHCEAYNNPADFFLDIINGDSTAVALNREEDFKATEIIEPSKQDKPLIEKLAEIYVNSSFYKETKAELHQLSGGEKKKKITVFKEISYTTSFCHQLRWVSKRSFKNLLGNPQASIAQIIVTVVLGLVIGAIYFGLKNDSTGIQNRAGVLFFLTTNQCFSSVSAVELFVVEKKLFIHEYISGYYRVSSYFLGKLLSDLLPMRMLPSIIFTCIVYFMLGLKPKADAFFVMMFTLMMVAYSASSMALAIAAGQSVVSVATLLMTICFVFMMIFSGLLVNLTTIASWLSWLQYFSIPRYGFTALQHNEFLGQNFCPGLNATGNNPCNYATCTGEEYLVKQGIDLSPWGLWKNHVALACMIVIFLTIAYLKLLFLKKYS
Cytochrome P450 3A4 (Homo sapiens), sequence (P08684 whole entry, looked up): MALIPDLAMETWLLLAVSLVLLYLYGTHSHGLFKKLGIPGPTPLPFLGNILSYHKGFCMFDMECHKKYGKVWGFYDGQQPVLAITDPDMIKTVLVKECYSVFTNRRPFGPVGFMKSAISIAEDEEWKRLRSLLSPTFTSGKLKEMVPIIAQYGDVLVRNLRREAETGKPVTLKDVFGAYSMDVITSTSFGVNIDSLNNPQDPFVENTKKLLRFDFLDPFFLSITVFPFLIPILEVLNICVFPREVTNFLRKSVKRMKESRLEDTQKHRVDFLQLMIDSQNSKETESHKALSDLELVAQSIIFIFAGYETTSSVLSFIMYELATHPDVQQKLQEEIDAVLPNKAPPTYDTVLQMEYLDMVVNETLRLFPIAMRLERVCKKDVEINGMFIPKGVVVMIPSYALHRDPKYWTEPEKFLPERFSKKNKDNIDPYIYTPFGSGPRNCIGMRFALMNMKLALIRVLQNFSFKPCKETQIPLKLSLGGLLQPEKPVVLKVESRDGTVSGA

For `CC(C)=CC1C(C(=O)OCN2C(=O)C3=C(CCCC3)C2=O)C1(C)C` (configuration not stated), the call in assay [1], in assay [2], in assay [3], in [5], in [6] and in assay [7] was inactive. For the same compound, the compound was called inactive in [8], in [9] and in [10]. Besides, the concentration at half-maximal activity (AC50) (as a rule, the concentration giving half of the maximal activity seen) in [4] was 6.64 µM (active).

For the compound `CC(C1CC1)C(O)(Cn1cncn1)c1ccc(Cl)cc1` (configuration not stated), the compound was called inactive in assay [1], in assay [2], in [3], in assay [5], in [6] and in assay [8]. For the same compound, the compound was called inactive in assay [9], in assay [10] and in assay [16]. In addition, the concentration at half-maximal activity (AC50) was 0.0911 µM (active) in [11]; 5.01 µM (active) in assay [12]; 50 µM (active) in [13]; 83 µM (active) in [14]; 77.4 µM (active) in assay [15].

With `CCOC(=O)COc1cc(-c2nn(C)c(OC(F)F)c2Cl)c(F)cc1Cl`, the outcome in assay [1], in assay [2], in assay [12], in [10] and in assay [16] was inactive. Further, the values for the AC50 in assay [17] and in [9] were 4.37 µM (active) and 6.18 µM (active), respectively.

With `CN(C)C(=O)Nc1cccc(C(F)(F)F)c1`, the compound was classed as inactive in [1], in assay [18], in assay [5], in [7], in [19] and in assay [9]. The result in assay [10], in [13], in assay [14], in assay [15] and in assay [16] was inactive. Further, the AC50 in assay [12] was 1.96 µM (active).

Regarding `CN1COCN(Cc2cnc(Cl)s2)C1=N[N+](=O)[O-]`, the outcome in assay [1], in assay [2], in assay [3], in assay [4], in assay [12] and in assay [5] was inactive. The outcome in [6], in assay [7], in assay [19] and in assay [8] was inactive.

In the case of `COc1cccc(C(=O)NN(C(=O)c2cc(C)cc(C)c2)C(C)(C)C)c1C`, the compound was called inactive in [1], in assay [2], in assay [19], in assay [8], in assay [10] and in assay [16]. Besides, the AC50 was 1.42 µM (active) in assay [17], 20 µM (active) in [12] and 8.82 µM (active) in assay [9].

As to `CCCCSP(=O)(SCCCC)SCCCC`, the outcome in [1], in assay [2] and in [19] was inactive. Also, the AC50 in assay [3] is 1.9 µM (active); in [17], 20 µM (active); in assay [12], 3.04 µM (active); in assay [5], 33.5 µM (active); in assay [6] it was 4.08 µM (active); in [9], 20 µM (active). Besides, the half-maximal activity concentration (AC50) in [10] is 33.4 µM (active).
